Paper PMC7862700, “An all-to-all approach to the identification of sequence-specific readers for epigenetic DNA modifications on cytosine”

Columns and labels:
Experiment in all cases: DAPPL (digital affinity profiling via proximity ligation, sequencing); 10 mM Tris-HCl pH 7.5, 50 mM NaCl, 1 mM DTT, 4% glycerol, room temperature, 30 min; GST-TFs on glutathione beads, 16-mer random dsDNA library, 0.1% formaldehyde crosslink after washing; high values mean tight binding
FLI1 = molecular target: T1, FLI1 (Homo sapiens, UniProt Q01543 1-452); conditions: protein: recombinant; tags: N-terminal GST; dsDNA, one strand shown
T1 sequence: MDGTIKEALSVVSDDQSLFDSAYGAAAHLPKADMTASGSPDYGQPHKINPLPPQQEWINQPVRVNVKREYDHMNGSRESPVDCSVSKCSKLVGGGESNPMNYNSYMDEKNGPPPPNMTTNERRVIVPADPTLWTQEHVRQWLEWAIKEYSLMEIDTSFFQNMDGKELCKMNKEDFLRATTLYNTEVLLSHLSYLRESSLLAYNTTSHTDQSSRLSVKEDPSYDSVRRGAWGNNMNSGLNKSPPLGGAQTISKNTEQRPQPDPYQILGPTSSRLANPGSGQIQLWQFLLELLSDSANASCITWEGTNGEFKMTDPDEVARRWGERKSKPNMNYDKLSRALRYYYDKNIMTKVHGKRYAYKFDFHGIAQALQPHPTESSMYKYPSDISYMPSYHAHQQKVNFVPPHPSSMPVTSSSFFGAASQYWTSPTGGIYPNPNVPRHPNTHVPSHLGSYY
Procedure, shortened: (§1)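 Sequencing on an Illumina NextSeq500 followed washing, crosslinking with 0.1% formaldehyde, proximity ligation (BsaI/T4 ligase, 1 h, 37 °C) and PCR amplification of pools that had been incubated for 30 min at room temperature with 200 nmole of a random double-stranded 16-mer DNA library in Tris/NaCl/DTT/glycerol buffer. Each pool held DNA-barcoded human transcription factors, expressed in yeast as GST fusions and captured on glutathione beads, plus a tag-only sample. Binding signal is a hexamer's read frequency for a factor divided by its frequency in the tag-only sample.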

ELK1 = molecular target: T2, ELK1 (Homo sapiens, UniProt P19419 1-428); conditions: protein: recombinant; tags: N-terminal GST; dsDNA, one strand shown
T2 sequence: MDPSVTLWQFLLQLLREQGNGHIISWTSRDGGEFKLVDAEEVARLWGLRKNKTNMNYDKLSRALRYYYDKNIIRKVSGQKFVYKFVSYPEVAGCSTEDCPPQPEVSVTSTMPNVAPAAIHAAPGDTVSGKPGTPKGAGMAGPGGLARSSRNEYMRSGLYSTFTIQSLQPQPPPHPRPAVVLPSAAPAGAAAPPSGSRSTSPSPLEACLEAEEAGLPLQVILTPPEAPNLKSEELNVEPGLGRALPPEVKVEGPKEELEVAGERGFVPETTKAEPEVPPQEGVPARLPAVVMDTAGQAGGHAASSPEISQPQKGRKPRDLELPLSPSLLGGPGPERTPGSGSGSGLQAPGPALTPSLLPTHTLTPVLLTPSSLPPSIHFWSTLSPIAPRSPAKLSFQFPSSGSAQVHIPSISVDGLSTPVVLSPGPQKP
Procedure, shortened: as §1

GABPA = molecular target: T3, GABPA (Homo sapiens, UniProt Q06546 1-454); conditions: protein: recombinant; tags: N-terminal GST; dsDNA, one strand shown
T3 sequence: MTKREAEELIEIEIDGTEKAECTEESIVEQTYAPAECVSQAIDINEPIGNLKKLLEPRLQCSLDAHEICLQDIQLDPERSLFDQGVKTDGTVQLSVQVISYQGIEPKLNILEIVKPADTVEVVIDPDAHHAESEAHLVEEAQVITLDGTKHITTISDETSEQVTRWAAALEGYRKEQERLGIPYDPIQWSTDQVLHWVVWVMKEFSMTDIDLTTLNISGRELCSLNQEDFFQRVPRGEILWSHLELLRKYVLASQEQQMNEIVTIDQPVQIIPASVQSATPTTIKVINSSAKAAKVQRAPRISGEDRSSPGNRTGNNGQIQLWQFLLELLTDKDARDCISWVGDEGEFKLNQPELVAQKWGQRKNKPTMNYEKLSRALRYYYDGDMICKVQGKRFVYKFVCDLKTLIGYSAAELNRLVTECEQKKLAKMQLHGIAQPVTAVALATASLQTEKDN
Procedure, shortened: as §1

ERG = molecular target: T4, ERG (Homo sapiens, UniProt P11308 1-479); conditions: protein: recombinant; tags: N-terminal GST; dsDNA, one strand shown
T4 sequence: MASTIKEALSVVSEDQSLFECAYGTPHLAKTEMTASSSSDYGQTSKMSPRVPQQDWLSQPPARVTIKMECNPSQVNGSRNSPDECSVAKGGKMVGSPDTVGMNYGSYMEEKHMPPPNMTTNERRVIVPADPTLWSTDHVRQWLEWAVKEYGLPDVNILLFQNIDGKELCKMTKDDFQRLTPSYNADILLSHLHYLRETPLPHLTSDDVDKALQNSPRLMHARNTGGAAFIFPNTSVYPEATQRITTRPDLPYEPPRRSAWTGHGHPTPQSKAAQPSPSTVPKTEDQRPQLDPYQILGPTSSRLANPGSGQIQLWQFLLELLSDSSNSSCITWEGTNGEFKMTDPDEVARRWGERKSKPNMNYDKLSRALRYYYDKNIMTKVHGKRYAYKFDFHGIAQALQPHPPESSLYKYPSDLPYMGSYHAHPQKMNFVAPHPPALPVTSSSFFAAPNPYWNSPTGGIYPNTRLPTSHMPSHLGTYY
Procedure, shortened: as §1

ELF1 = ELF1 (Homo sapiens, UniProt P32519 1-619); conditions: protein: recombinant; tags: N-terminal GST; dsDNA, one strand shown
ELF1, sequence (P32519 whole entry): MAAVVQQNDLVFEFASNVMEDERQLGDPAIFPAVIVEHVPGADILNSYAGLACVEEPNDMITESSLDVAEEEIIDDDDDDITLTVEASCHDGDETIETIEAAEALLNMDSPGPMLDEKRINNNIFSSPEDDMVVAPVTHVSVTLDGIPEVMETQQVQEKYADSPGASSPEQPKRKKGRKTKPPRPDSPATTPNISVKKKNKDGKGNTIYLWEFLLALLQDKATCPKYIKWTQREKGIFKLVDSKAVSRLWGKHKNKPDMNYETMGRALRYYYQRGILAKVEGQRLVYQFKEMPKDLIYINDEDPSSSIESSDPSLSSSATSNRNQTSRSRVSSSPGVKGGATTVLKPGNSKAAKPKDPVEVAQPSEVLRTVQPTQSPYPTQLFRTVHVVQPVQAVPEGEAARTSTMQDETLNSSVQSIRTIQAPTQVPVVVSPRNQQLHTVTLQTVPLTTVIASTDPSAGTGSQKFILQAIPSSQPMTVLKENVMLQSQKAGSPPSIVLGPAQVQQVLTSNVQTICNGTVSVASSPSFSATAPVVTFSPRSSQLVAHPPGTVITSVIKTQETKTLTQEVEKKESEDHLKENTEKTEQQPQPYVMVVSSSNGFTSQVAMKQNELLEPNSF
Procedure, shortened: as §1

EHF = molecular target: T5, EHF (Homo sapiens, UniProt Q9NZC4 1-300); conditions: protein: recombinant; tags: N-terminal GST; dsDNA, one strand shown
T5 sequence: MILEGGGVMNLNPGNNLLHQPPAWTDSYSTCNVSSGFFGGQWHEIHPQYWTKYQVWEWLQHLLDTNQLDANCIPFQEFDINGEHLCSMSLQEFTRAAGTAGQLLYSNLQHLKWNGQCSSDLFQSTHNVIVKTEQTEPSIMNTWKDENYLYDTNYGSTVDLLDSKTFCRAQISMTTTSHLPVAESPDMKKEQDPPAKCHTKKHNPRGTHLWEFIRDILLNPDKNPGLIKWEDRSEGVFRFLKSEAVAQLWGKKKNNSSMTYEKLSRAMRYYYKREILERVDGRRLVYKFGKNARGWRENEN
Procedure, shortened: as §1

SPI1 = SPI1 (Homo sapiens, UniProt P17947 1-270); conditions: protein: recombinant; tags: N-terminal GST; dsDNA, one strand shown
Procedure, shortened: as §1

SPIB = SPIB (Homo sapiens, UniProt Q01892 1-262); conditions: protein: recombinant; tags: N-terminal GST; dsDNA, one strand shown
SPIB, sequence (Q01892 whole entry): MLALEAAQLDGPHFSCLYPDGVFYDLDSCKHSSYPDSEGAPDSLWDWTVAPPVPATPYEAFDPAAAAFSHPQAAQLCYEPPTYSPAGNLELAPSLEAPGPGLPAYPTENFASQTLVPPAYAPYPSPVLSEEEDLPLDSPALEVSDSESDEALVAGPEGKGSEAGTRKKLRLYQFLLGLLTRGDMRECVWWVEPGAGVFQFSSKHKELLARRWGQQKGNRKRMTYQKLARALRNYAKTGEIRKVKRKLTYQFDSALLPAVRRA
Procedure, shortened: as §1

ELK3 = molecular target: T6, ELK3 (Homo sapiens, UniProt P41970 1-407); conditions: protein: recombinant; tags: N-terminal GST; dsDNA, one strand shown
T6 sequence: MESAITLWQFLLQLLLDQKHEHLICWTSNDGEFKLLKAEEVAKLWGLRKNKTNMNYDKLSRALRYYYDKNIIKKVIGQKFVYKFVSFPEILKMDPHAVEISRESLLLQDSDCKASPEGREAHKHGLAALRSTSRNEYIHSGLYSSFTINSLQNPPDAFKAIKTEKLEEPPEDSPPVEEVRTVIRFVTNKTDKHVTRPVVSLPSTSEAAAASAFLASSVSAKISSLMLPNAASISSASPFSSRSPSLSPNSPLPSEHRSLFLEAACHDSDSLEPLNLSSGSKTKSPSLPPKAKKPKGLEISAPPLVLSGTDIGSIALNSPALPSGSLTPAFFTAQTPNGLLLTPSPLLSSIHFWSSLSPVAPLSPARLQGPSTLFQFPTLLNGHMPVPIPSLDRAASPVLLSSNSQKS
Procedure, shortened: as §1

FEV = molecular target: T7, FEV (Homo sapiens, UniProt Q99581 1-238); conditions: protein: recombinant; tags: N-terminal GST; dsDNA, one strand shown
T7 sequence: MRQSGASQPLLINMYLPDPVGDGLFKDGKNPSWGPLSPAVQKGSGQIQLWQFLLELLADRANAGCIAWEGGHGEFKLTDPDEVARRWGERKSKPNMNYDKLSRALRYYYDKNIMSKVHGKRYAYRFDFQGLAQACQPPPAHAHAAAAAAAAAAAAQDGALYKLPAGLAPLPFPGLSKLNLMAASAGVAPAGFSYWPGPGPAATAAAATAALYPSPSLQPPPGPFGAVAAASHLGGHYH
Procedure, shortened: as §1

ETV5 = ETV5 (Homo sapiens, UniProt P41161 1-510); conditions: protein: recombinant; tags: N-terminal GST; dsDNA, one strand shown
ETV5, sequence (P41161 whole entry): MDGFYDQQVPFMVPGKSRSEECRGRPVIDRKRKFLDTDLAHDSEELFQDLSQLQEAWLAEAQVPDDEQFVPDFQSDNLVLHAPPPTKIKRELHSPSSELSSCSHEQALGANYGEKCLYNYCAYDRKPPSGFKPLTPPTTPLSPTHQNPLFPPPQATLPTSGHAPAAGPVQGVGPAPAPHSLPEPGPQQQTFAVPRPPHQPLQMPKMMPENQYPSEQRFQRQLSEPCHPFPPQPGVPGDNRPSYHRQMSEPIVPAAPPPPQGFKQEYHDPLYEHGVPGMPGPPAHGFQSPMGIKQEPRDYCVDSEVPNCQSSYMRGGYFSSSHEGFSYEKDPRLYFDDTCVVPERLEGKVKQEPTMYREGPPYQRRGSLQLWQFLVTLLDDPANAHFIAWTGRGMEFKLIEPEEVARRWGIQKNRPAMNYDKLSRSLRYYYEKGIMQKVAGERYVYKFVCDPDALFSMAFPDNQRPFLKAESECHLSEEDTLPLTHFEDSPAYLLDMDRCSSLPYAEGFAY
Procedure, shortened: as §1

HSF1 = HSF1 (Homo sapiens, UniProt Q00613 1-529); conditions: protein: recombinant; tags: N-terminal GST; chain copies: 3; dsDNA, one strand shown
HSF1, sequence (Q00613 whole entry): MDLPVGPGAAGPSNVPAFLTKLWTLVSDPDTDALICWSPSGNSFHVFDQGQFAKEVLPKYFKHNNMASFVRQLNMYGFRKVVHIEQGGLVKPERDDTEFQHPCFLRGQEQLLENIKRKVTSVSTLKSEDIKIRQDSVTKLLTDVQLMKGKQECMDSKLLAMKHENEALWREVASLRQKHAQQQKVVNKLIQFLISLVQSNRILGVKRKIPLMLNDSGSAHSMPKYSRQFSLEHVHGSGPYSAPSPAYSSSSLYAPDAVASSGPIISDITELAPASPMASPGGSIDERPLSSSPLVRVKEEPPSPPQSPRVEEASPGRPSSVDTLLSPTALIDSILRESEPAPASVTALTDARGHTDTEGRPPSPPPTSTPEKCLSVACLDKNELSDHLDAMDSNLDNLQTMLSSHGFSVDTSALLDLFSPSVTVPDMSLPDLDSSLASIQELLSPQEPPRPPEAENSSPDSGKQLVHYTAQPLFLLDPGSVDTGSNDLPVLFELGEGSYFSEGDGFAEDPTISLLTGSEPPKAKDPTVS
Procedure, shortened: as §1

SPIC = molecular target: T8, SPIC (Homo sapiens, UniProt Q8N5J4 1-248); conditions: protein: recombinant; tags: N-terminal GST; dsDNA, one strand shown
T8 sequence: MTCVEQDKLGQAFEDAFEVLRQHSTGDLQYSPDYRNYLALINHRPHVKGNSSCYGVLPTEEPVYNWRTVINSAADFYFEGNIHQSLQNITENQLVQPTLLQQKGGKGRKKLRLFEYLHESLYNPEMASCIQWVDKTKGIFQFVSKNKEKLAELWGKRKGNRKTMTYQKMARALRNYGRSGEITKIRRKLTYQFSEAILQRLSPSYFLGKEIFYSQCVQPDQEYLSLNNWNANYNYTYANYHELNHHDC
Procedure, shortened: as §1

ELF4 = ELF4 (Homo sapiens, UniProt Q99607 1-663); conditions: protein: recombinant; tags: N-terminal GST; dsDNA, one strand shown
ELF4, sequence (Q99607 whole entry): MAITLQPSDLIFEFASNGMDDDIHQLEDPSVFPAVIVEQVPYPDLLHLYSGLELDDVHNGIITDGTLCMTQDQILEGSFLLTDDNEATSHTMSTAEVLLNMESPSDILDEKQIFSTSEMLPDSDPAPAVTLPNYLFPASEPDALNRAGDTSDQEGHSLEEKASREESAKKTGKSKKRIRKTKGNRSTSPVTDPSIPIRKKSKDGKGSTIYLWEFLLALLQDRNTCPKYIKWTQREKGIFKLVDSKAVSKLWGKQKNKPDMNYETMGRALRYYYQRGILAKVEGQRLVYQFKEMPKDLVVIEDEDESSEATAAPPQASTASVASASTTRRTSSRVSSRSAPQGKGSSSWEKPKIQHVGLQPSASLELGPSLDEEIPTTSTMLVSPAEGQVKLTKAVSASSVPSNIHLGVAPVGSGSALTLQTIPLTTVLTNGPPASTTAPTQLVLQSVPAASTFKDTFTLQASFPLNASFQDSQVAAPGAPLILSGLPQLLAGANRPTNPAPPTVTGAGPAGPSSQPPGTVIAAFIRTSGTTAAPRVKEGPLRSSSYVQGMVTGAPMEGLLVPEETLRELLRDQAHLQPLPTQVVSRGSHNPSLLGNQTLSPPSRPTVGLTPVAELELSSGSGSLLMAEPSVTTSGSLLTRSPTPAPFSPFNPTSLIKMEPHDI
Procedure, shortened: as §1

ELK4 = molecular target: T9, ELK4 (Homo sapiens, UniProt P28324-2 1-405); conditions: protein: recombinant; tags: N-terminal GST; dsDNA, one strand shown
T9 sequence: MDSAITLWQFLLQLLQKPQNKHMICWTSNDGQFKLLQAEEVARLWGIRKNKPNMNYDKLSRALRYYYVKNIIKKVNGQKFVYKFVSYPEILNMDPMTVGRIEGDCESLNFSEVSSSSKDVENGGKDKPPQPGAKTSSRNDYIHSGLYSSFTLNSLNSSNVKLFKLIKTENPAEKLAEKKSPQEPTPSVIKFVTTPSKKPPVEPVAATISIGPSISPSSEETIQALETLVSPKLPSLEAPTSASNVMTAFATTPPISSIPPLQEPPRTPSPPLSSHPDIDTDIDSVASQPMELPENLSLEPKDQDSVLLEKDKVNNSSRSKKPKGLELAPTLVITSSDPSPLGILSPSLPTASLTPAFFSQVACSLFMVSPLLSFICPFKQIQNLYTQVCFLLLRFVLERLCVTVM
Procedure, shortened: as §1

ETV2 = molecular target: T10, ETV2 (Homo sapiens, UniProt O00321 1-342); conditions: protein: recombinant; tags: N-terminal GST; dsDNA, one strand shown
T10 sequence: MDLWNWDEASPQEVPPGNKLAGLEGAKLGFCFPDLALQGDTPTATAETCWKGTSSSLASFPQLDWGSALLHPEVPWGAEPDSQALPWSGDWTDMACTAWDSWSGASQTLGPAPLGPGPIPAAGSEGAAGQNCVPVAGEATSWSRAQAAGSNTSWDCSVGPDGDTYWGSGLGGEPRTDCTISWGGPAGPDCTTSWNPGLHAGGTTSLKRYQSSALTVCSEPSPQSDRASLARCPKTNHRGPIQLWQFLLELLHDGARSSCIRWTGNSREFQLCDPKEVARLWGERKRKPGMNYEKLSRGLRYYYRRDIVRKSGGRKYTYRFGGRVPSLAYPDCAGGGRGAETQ
Procedure, shortened: as §1

ELF3 = molecular target: T11, ELF3 (Homo sapiens, UniProt P78545 1-371); conditions: protein: recombinant; tags: N-terminal GST; dsDNA, one strand shown
T11 sequence: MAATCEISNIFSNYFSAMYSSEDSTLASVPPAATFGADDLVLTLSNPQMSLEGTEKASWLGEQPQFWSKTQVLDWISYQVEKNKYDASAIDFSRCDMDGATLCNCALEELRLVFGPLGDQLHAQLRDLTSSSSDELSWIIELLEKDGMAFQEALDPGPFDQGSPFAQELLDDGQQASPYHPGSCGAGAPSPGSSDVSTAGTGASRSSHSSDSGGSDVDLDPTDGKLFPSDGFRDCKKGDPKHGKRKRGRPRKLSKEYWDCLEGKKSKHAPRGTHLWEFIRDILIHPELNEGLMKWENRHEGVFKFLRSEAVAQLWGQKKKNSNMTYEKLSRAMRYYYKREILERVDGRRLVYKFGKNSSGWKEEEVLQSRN
Procedure, shortened: as §1

CRX = CRX (Homo sapiens, UniProt O43186 1-299); conditions: protein: recombinant; tags: N-terminal GST; dsDNA, one strand shown
CRX, sequence (O43186 whole entry): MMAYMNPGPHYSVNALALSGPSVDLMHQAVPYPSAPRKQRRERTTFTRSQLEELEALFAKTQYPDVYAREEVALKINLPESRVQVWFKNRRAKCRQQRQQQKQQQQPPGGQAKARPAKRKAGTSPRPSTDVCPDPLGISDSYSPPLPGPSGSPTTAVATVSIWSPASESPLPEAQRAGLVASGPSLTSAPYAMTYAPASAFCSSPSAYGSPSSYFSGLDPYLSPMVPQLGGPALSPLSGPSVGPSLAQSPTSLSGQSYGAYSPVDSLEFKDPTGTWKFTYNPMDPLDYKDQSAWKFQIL
Procedure, shortened: as §1

ETV1 = ETV1 (Homo sapiens, UniProt P50549 1-477); conditions: protein: recombinant; tags: N-terminal GST; dsDNA, one strand shown
ETV1, sequence (P50549 whole entry): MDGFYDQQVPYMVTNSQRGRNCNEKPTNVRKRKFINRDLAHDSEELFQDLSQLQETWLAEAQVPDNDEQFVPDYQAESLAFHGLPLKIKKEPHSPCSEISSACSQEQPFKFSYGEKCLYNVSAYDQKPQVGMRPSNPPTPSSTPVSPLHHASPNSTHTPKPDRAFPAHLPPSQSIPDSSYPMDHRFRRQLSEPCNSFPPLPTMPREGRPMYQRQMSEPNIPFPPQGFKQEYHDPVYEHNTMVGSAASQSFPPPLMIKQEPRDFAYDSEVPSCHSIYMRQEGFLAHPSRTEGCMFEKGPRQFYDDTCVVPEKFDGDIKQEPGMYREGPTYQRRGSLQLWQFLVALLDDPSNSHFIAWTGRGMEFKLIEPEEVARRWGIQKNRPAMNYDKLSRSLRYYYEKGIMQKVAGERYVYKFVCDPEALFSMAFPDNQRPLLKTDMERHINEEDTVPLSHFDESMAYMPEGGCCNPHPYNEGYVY
Procedure, shortened: as §1

Q: What does the source list for AAATAC?
A: binding signal (FLI1): 1.3 fold enrichment (6-mer frequency, TF over GST control); binding signal (ELK1): 1.27 fold enrichment (6-mer frequency, TF over GST control); binding signal (GABPA): 1.43 fold enrichment (6-mer frequency, TF over GST control); binding signal (ERG): 1.43 fold enrichment (6-mer frequency, TF over GST control); binding signal (ELF1): 1.36 fold enrichment (6-mer frequency, TF over GST control); binding signal (EHF): 1.39 fold enrichment (6-mer frequency, TF over GST control); binding signal (SPI1): 1.41 fold enrichment (6-mer frequency, TF over GST control); binding signal (SPIB): 1.36 fold enrichment (6-mer frequency, TF over GST control); binding signal (ELK3): 1.37 fold enrichment (6-mer frequency, TF over GST control); binding signal (FEV): 1.41 fold enrichment (6-mer frequency, TF over GST control); binding signal (ETV5): 1.43 fold enrichment (6-mer frequency, TF over GST control); binding signal (HSF1): 1.36 fold enrichment (6-mer frequency, TF over GST control); binding signal (SPIC): 1.3 fold enrichment (6-mer frequency, TF over GST control); binding signal (ELF4): 1.36 fold enrichment (6-mer frequency, TF over GST control); binding signal (ELK4): 1.18 fold enrichment (6-mer frequency, TF over GST control); binding signal (ETV2): 1.51 fold enrichment (6-mer frequency, TF over GST control); binding signal (ELF3): 1.37 fold enrichment (6-mer frequency, TF over GST control); binding signal (CRX): 1.46 fold enrichment (6-mer frequency, TF over GST control); binding signal (ETV1): 1.39 fold enrichment (6-mer frequency, TF over GST control)
